Measured values from PubChem BioAssay (NCI).
Several values for one entry are separate records, joined by “and”; a condition that tells them apart may be missing. Identical values can stand only once. The panel holds about 79,000 compounds, 15% with a hit somewhere; the sample as a whole holds those more often. Where a structure was tested more than once in an assay, its records may differ in their call. Activity calls are given as the source filed them. Cut-off read from the data, not from the text of the source: active = growth inhibition above about 70%; inactive = the rest.

Assays:
[1] = NCI Yeast Anticancer Drug Screen. Data for the mlh1 strain (AID 171);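 note: 0% = growth of vehicle-treated control cultures of the same strain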; details: S. cerevisiae mlh1 strain growth inhibition, stronger effect = higher value
How it was run: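 Read-out: growth inhibition versus vehicle controls. Strain: engineered yeast with a defined DNA repair or cell cycle defect, compound-treated.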

[2] = NCI Yeast Anticancer Drug Screen. Data for the sgs1 strain (AID 173);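 note: 0% = growth of vehicle-only control cultures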; details: S. cerevisiae sgs1 mutant, stronger effect = higher value
How it was run: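 Read-out: yeast growth inhibition relative to vehicle controls, following compound exposure of a strain with a defined DNA repair/cell cycle alteration.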

[3] = NCI Yeast Anticancer Drug Screen. Data for the mlh1 rad18 strain (AID 175); details: S. cerevisiae mlh1 rad18 strain growth inhibition, stronger effect = higher value
How it was run: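 Yeast w/ defined DNA-repair lesions; compound exposure; growth vs vehicle controls → % inhibition.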

[4] = NCI Yeast Anticancer Drug Screen. Data for the rad52 strain (AID 147);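 note: 0% = growth of vehicle-treated control cultures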; details: S. cerevisiae rad52 mutant growth inhibition, stronger effect = higher value
How it was run: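 Read-out: growth inhibition versus vehicle-treated controls. Cells were a DNA repair-deficient yeast strain treated with compounds.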

[5] = NCI Yeast Anticancer Drug Screen. Data for the wt1 strain (AID 149);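 note: 0% = growth of vehicle-treated wt1 cultures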; details: S. cerevisiae wt1 strain (SPY 50644) growth inhibition, stronger effect = higher value
How it was run: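 wt1 yeast, compound-treated; % growth inhibition vs vehicle control.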

[6] = NCI Yeast Anticancer Drug Screen. Data for the rad50EPP+ strain (AID 151);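 note: 0% = growth of vehicle-treated control cultures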; details: S. cerevisiae rad50 mutant strain, stronger effect = higher value
How it was run: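 Growth inhibition read against vehicle controls in rad50EPP+ yeast, a strain altered in DNA damage repair, after compound exposure.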

[7] = NCI Yeast Anticancer Drug Screen. Data for the rad50 strain (AID 155);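 note: 0% = growth of vehicle-only cultures of the same strain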; details: S. cerevisiae rad50 strain growth inhibition, stronger effect = higher value
How it was run: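 Genetically altered yeast (DNA repair pathway); compound treatment; growth inhibition vs vehicle ctrl.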

[8] = NCI Yeast Anticancer Drug Screen. Data for the mec2-1 strain (AID 157); details: S. cerevisiae mec2-1 strain, stronger effect = higher value
How it was run: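 Yeast mec2-1 mutant treated with compound. Readout: growth inhibition vs vehicle controls.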

[9] = NCI Yeast Anticancer Drug Screen. Data for the rad14 strain (AID 159);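 note: 0% = growth of vehicle-treated control cultures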; details: S. cerevisiae rad14 strain growth inhibition, stronger effect = higher value
How it was run: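 Test compounds were applied to a repair-deficient yeast strain. Its growth was then compared with that of cultures given vehicle alone, and inhibition was expressed relative to those controls.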

[10] = NCI Yeast Anticancer Drug Screen. Data for the sgs1 mgt1 strain (AID 161);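 note: 0% = growth of cultures given vehicle only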; details: S. cerevisiae sgs1 mgt1 strain, stronger effect = higher value
How it was run: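 Read-out: growth inhibition vs vehicle controls. Cells: mutant yeast strain deficient in DNA damage repair.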

[11] = NCI Yeast Anticancer Drug Screen. Data for the CLN2oe strain (AID 163);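 note: 0% = growth of vehicle-only control cultures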; details: S. cerevisiae CLN2oe strain, stronger effect = higher value
How it was run: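 Read-out: yeast growth inhibition, expressed relative to vehicle-only controls. The strain bears an engineered cell-cycle alteration.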

[12] = NCI Yeast Anticancer Drug Screen. Data for the cln2 rad14 strain (AID 165);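 note: 0% = growth equal to vehicle treated cultures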; details: S. cerevisiae cln2 rad14 strain, stronger effect = higher value
How it was run: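 cln2 rad14 yeast strain; compound exposure; growth inhibition read vs vehicle controls.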

[13] = NCI Yeast Anticancer Drug Screen. Data for the bub3 strain (AID 167); details: S. cerevisiae bub3 mutant strain, stronger effect = higher value
How it was run: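 Yeast carrying a defined mutation is treated with each compound, and growth is compared with that of vehicle-exposed cells to give inhibition.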

[14] = NCI Yeast Anticancer Drug Screen. Data for the rad18 strain (AID 177); details: S. cerevisiae rad18 mutant growth inhibition, stronger effect = higher value
How it was run: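 Readout: growth inhibition vs vehicle controls. Cells: genetically altered yeast strain, DNA repair defect.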

[15] = NCI Yeast Anticancer Drug Screen. Data for the mgt1 strain (AID 153); details: S. cerevisiae mgt1 mutant growth inhibition, stronger effect = higher value
How it was run: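 mgt1 yeast grown with test compound; read-out is growth inhibition versus vehicle-treated cultures.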

[16] = at 5.0 µM (retest, dose inferred, filed as 0.5)
[17] = at 50.0 µM (retest, dose inferred, filed as 5.0)

Measured: growth inhibition

O=c1ssc(=Nc2ccccc2)n1-c1ccccc1
75% (active) and 8% (inactive): [3]; [16]
inactive: [1]; at 1.2 µM 7% | [1]; at 3.7 µM 4% | [1]; at 11.0 µM 2% | [1]; at 33.0 µM 17% | [1]; at 100.0 µM 48% | [2]; at 1.2 µM -15% | [2]; at 3.7 µM 7% | [2]; at 11.0 µM -6% | [2]; at 33.0 µM 34%
active: [2]; at 100.0 µM 79% | [3]; [17] 99% and 82% | [3]; at 50.0 µM 95.4% and 98.7%

CC(C)(C)CC(C)(C)c1cc(O)c(O)c(CN2CCCCC2)c1
inactive: [4]; at 1.2 µM -2% | [4]; at 3.7 µM -3% | [4]; at 11.0 µM 1% | [4]; at 33.0 µM 12% | [4]; at 100.0 µM 32% | [5]; at 1.2 µM 0% | [5]; at 3.7 µM 1% | [5]; at 11.0 µM 4% | [5]; at 33.0 µM 10% | [5]; at 100.0 µM 7% | [6]; at 1.2 µM -5% | [6]; at 3.7 µM -6% | [6]; at 11.0 µM -12% | [6]; at 33.0 µM -14% | [6]; at 100.0 µM -11% | [7]; at 1.2 µM -1% | [7]; at 3.7 µM 0% | [7]; [16] 5% | [7]; at 11.0 µM 9% | [7]; at 33.0 µM 9% | [7]; [17] 54% | [7]; at 100.0 µM 25% | [8]; at 1.2 µM 0% | [8]; at 3.7 µM 1% | [8]; [16] 16% | [8]; at 11.0 µM 2% | [8]; at 33.0 µM 7% | [8]; [17] 11% | [8]; at 50.0 µM 57.9% | [8]; at 100.0 µM 24% | [9]; at 1.2 µM -1% | [9]; at 3.7 µM 2% | [9]; at 11.0 µM 10% | [9]; at 33.0 µM 30% | [9]; at 100.0 µM 68% | [10]; [16] -5% | [10]; [17] 35% | [10]; at 50.0 µM 57.4% | [11]; at 1.2 µM -3% | [11]; at 3.7 µM 1% | [11]; at 11.0 µM 0% | [11]; at 33.0 µM 9% | [11]; at 100.0 µM 49% | [12]; [16] -22% | [12]; [17] 13% | [13]; at 1.2 µM -3% | [13]; at 3.7 µM 2% | [13]; [16] -13% | [13]; at 11.0 µM -30% | [13]; at 33.0 µM 17% | [13]; [17] 59% | [13]; at 100.0 µM 27% | [1]; at 1.2 µM 3% | [1]; at 3.7 µM 3% | [1]; at 11.0 µM 4% | [1]; at 33.0 µM -24% | [1]; at 100.0 µM 55% | [2]; at 1.2 µM 1% | [2]; at 3.7 µM 1% | [2]; at 11.0 µM 7% | [2]; at 33.0 µM 24% | [2]; at 100.0 µM 63% | [3]; [16] 3% | [3]; [17] 45% | [3]; at 50.0 µM 65% | [14]; at 1.2 µM 5% | [14]; at 3.7 µM 3% | [14]; at 11.0 µM -38% | [14]; at 33.0 µM 28% | [14]; at 100.0 µM 62%
active: [7]; at 50.0 µM 71.8% | [12]; at 50.0 µM 73.7% | [13]; at 50.0 µM 78.6%

COc1nc2c(c(=O)n1C)N=C(c1ccccc1)[C@H](C(CC(=O)c1ccccc1)c1ccccc1)C(c1ccccc1)N2 (some centres undefined)
inactive: [4]; at 1.2 µM -2% | [4]; at 3.7 µM 13% | [4]; at 11.0 µM 34% | [4]; at 33.0 µM 31% | [4]; at 100.0 µM 60% | [5]; at 1.2 µM -27% | [5]; at 3.7 µM -20% | [5]; at 11.0 µM -19% | [5]; at 33.0 µM 6% | [5]; at 100.0 µM 46% | [15]; at 1.2 µM -53% | [15]; at 3.7 µM -38% | [15]; at 11.0 µM -9% | [15]; at 33.0 µM 34% | [15]; at 100.0 µM 60% | [7]; at 1.2 µM 6% | [7]; at 3.7 µM 3% | [7]; [16] 65% | [7]; at 11.0 µM 5% | [7]; at 33.0 µM 21% | [7]; at 50.0 µM 52.4% | [7]; at 100.0 µM 55% | [8]; at 1.2 µM -16% | [8]; at 3.7 µM -9% | [8]; [16] 13% | [8]; at 11.0 µM -8% | [8]; at 33.0 µM -4% | [8]; at 50.0 µM 61.5% | [8]; at 100.0 µM 34% | [10]; [16] -14% | [10]; [17] 35% | [10]; at 50.0 µM 53.7% | [11]; at 1.2 µM 10% | [11]; at 3.7 µM 1% | [11]; at 11.0 µM 4% | [11]; at 33.0 µM 13% | [11]; at 100.0 µM 43% | [12]; [16] 2% | [12]; [17] -15% | [12]; at 50.0 µM 7.8% | [13]; at 1.2 µM -11% | [13]; at 3.7 µM -34% | [13]; [16] 0% | [13]; at 11.0 µM 9% | [13]; at 33.0 µM 18% | [13]; [17] 23% | [13]; at 50.0 µM 36.4% | [13]; at 100.0 µM 41% | [1]; at 1.2 µM -53% | [1]; at 3.7 µM -38% | [1]; at 11.0 µM -9% | [1]; at 33.0 µM 34% | [1]; at 100.0 µM 60% | [2]; at 1.2 µM -9% | [2]; at 3.7 µM -10% | [2]; at 11.0 µM 23% | [2]; at 33.0 µM 40% | [3]; [16] 14% | [3]; [17] 35% | [3]; at 50.0 µM 20.1% | [14]; at 1.2 µM 37% | [14]; at 3.7 µM 47% | [14]; at 11.0 µM 50% | [14]; at 33.0 µM 46% | [14]; at 100.0 µM 67%
active: [7]; [17] 94% | [8]; [17] 94% | [2]; at 100.0 µM 71%
